KKLEB tox: CF airway cell cytotoxicity counter-screen; KKLEB CF airway cells viability, ATPlite luminescence, overnight; active compounds read low; cells stimulated with P. aeruginosa culture filtrate; activity change (cytotoxicity), % at 5 µM; 0.36% of 360,000 active; AID 602141;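 active = corrected activity change at or below -50% at 5 µM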
CF NFkB inh: blocks PAF-induced NF-kB reporter in cystic fibrosis cells | KKLEB NF-kB-GFP reporter, GFP fluorescence overnight | inhibition, % at 5 µM | 0.86% of 360,000 active;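 active = at least 50% inhibition at 5 µM, scaled per plate between neutral and stimulator controls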;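 also: PAF is a Pseudomonas aeruginosa culture filtrate used as stimulus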
HIF-2a inh: inhibitors of HIF-2a | 786-0 RCC cells HIF-2a reporter, luciferase luminescence, overnight | inhibition, % at 18.8 µM | 0.72% of 360,000 active;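 active = inhibition of the luminescence signal of 40% or more relative to plate controls, in a single-dose primary screen at 18.75 µM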
TWEAK Fn14 block: TWEAK-Fn14 signaling inhibition | TWEAK-stimulated Fn14 reporter cells, luciferase luminescence, 8 h | 2% of 360,000 active | AID 1159606 | inhibition, % at 10 µM; in the data active = inhibition above about 50%
TROY signal inh: inhibitors of TROY-dependent NF-kB signaling. inhibition, % at 10 µM. Q293 LMP1-TROYcd NF-kB luciferase reporter, 4 h. 0.98% of 360,000 active;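 active = compounds whose plate-normalised and pattern-corrected inhibition of the luciferase reporter signal at the single screening dose is 50% or more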
Peg3 prom inh: inhibitors of Peg3 promoter. 1.7% of 360,000 active. inhibition, % at 20 µM. HeLa PEG-Prom luciferase reporter, luminescence, overnight. AID 588405;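 active = inhibition of at least 50% at 20 µM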
A number is an active result; n = inactive; x = not tested or not shown. Hits are enriched below; roughly 4% of the tested compounds scored in any of these assays.

SMILES | KKLEB tox | CF NFkB inh | HIF-2a inh | TWEAK Fn14 block | TROY signal inh | Peg3 prom inh
CCC(=O)Nc1ccc2c(c1)C(=O)c1ccccc1C2=O | n | n | n | n | n | n
O=C(Nc1cccc(S(=O)(=O)N2CCCCCC2)c1)c1cc(=O)c2ccccc2o1 | n | n | n | 63 | n | n
COc1ccc(-c2nnc(SCC(=O)Nc3sc4c(c3C#N)CCCC4)n2-c2ccccc2)cc1 | -73 | 63 | n | n | n | 53
Cc1c(OCC(=O)NC2CC(C)(C)NC(C)(C)C2)ccc2c3c(c(=O)oc12)CCC3 | n | n | n | n | n | n
O=C(O)c1ccc(S(=O)(=O)/N=C2\C=C(Nc3ccccc3F)C(=O)c3ccccc32)cc1 | -70 | 102 | n | 96 | n | 104
COCc1cc(CN2CCCC2)c(O)c2ncccc12 | n | n | n | n | n | n
Cc1ccc(S(=O)(=O)c2cc3cc(Br)ccc3oc2=O)cc1 | n | n | n | 80 | n | n
CC(C)c1ccccc1NC(=O)COC(=O)CCN1C(=O)/C(=C\C=C\c2ccccc2)SC1=S | n | n | 82 | 72 | n | n
COc1ccc(OCC(O)Cn2c(=N)n(Cc3ccccc3)c3ccccc32)cc1 (centres undefined) | n | n | n | n | n | n
COc1ccccc1N(C)S(=O)(=O)c1ccc(C(=O)OCC(=O)c2c[nH]c3ccccc23)cc1 | n | n | n | 51 | n | n
CCOc1cc(N2CCOCC2)c(OCC)cc1NC(=O)c1nn(CC)c(=O)c2ccccc12 | n | n | n | n | n | 60
Nc1c(C(=O)NCCN2CCOCC2)c2nc3ccccc3nc2n1CCc1ccccc1 | n | n | n | n | 69 | n
CCOC(=O)C1=C(COC(=O)CCOc2ccc(C)cc2)NC(=O)NC1C (centres undefined) | n | n | n | n | n | 55.6
Cc1ccccc1Cn1nnc2c1C(=O)c1ccccc1C2=O | n | n | n | n | 50 | n
O=C(Nc1ccncc1)c1ccc2c(c1)OCCO2 | n | n | n | n | n | n
CCOC(=O)/C=C1\SC(C)C(=O)N1CC(=O)N(CCC#N)c1ccccc1 (centres undefined) | n | n | n | n | n | n
CCN(CC)CCNC(=O)c1ccc(NC(=O)c2cc(-c3ccco3)nc3ccccc23)cc1 | n | n | n | n | n | 61
O=C(O)/C=C/C(=O)Nc1ccccc1C(=O)OCC(=O)c1ccc2c(c1)OCCO2 | n | n | n | n | 53 | n
CC1OC2CC(=O)OC2C2=C1C(=O)c1c(O)cccc1C2=O (centres undefined) | -82.7 | 91.4 | 89.5 | 106.9 | 57.2 | 103.4
O=C(CC1Nc2ccccc2NC1=O)Nc1ccc2c(c1)OCO2 (centres undefined) | n | n | n | n | n | n
Cc1ccc(-c2nc(SC(C)C(=O)N3CCCC3)n[nH]2)cc1 (centres undefined) | n | n | n | n | n | n
CCC(C)NC(=O)CC(NS(=O)(=O)c1ccc(Cl)cc1)c1ccco1 (centres undefined) | n | n | n | 59.3 | n | n
OC[C@@H]1[C@@H](c2ccc(Cl)cc2)C(c2ccccc2)=NN1c1ccccc1 | n | n | n | n | n | n
COCCN(CC(=O)Nc1cc(Cl)ccc1-n1cncn1)Cc1nc2ccccc2c(=O)[nH]1 | n | n | n | n | n | n
CCC1(C)Cc2c(sc3nnn(CC(=O)Nc4cccc5ccccc45)c(=O)c23)CO1 (centres undefined) | n | n | n | n | n | 56
SMILES | KKLEB tox | CF NFkB inh | HIF-2a inh | TWEAK Fn14 block | TROY signal inh | Peg3 prom inh
CC(=O)Nc1cccc(-c2csc(C(C)(NC(C)=O)c3ccccc3)n2)c1 (centres undefined) | n | n | n | n | n | n
CCOc1ccc(/C=C/C(=O)c2ccccc2)cc1OC | n | n | n | n | n | n
O=[N+]([O-])c1cccc(P(=O)(O)c2cccc([N+](=O)[O-])c2)c1 | n | n | n | n | n | n
CCOC(=O)C1=C(c2ccccc2)NC(SCC(=O)Nc2cccc(C)c2)=C(C#N)C1c1ccco1 (centres undefined) | n | n | n | n | n | 70
CCOc1ccc(S(=O)(=O)N2CCC(C(=O)OC(C)C(=O)NC3CCCCC3C)CC2)cc1 (centres undefined) | n | n | n | n | n | n
COCC(C)n1c(C)cc(C(=O)COC(=O)c2n[nH]c3ccccc23)c1C (centres undefined) | n | n | n | 67 | 78 | n
COc1ccccc1N(C)S(=O)(=O)c1ccc(Cl)c(C(=O)Nc2ccccc2N2CCOCC2)c1 | n | n | n | n | n | n
CCC1CCCCN1CCCNC(=O)c1ccc(N2CCCC2=O)cc1 (centres undefined) | n | n | n | n | n | n
CCC(Oc1ccccc1OC)C(=O)Nc1ccc2c(c1)OCCO2 (centres undefined) | n | n | n | 59 | n | n
C[C@@H](CO)NC(=O)c1ccc2c3n(nc2c1)-c1ccccc1CO3 | n | n | n | 53 | n | n
COCCN(Cc1ccccc1)C(=O)c1cc(-c2ccc(OC)c(OC)c2)nc2ccccc12 | n | n | n | n | n | 52
COc1ccc(Nc2ncnc3c2c(C)c(C)n3CCCN(C)C)cc1 | n | n | n | 58.7 | 54.5 | n
Cc1cc(F)ccc1NC(=O)CCc1ccc(S(=O)(=O)N2CCOCC2)cc1 | n | n | n | n | n | n
OCCN1CCN(Cc2cc(Cl)c3cccnc3c2O)CC1 | n | n | n | n | n | n
O=S1(=O)CC(c2ccccc2)=NN=C(c2ccccc2)C1 | n | n | n | 88.6 | n | n
CCN(CC)C(=O)CSc1nc(N)c(C#N)c(-c2cccs2)c1C#N | n | n | n | n | n | n
COc1ccc(NS(=O)(=O)N2CCOCC2)cc1 | n | n | n | n | n | n
O=C(O)CCn1nnc(-c2cccs2)n1 | n | n | n | n | n | n
O=C(Nc1ccc2nc3n(c(=O)c2c1)CCCCC3)c1ccccc1[N+](=O)[O-] | n | n | n | n | n | n
O=C(Nc1ccc2c(c1)OCCO2)C1c2ccccc2OCC(=O)N1CCCN1CCOCC1 (centres undefined) | x | x | n | n | n | x
CCCCOCCCNC(=O)C[C@@H]1C[C@@]2(C(=O)OCC)CCC=C2N(Cc2cccc3ccccc23)C1=O | x | x | n | n | n | x
CC(C)Cn1c(N)c(C(=O)NCC2CCCO2)c2nc3ccccc3nc21 (centres undefined) | n | n | n | n | 51 | n
NS(=O)(=O)c1ccc(CNC(=S)Nc2cc(S(=O)(=O)N3CCOCC3)ccc2Cl)cc1 | n | n | n | n | n | n
COc1cccc(OCCN2CCN(c3ncnc4c3cnn4-c3ccccc3)CC2)c1 | n | n | n | 57.1 | n | n

High-throughput results as filed in PubChem.
